Experimental data as given in PubChem BioAssay AID1347043 (National Center for Advancing Translational Sciences (NCATS), 2019).
Among all 76,000 compounds or so, about 1,900 (2.5%) were called active. About 5% were inconclusive and are not listed. The sample holds actives, similar compounds and a random draw of the others, so the mix is not that of the screen. A number with no mark means an inactive call. Calls follow the shape of the dose curve; as a rule, active = well fitted inhibition curve with a large enough effect; inconclusive = small, poorly fitted or top-dose-only effect; inactive = flat fitted curve, though single readings scatter.

target: Luciferin 4-monooxygenase (Photinus pyralis) (UniProt P08659); assay: Firefly luciferase inhibition profiling of diverse chemical library using quantitative high-throughput screening; also: nearly all actives have a fitted effect of over 65% in size; details: purified P. pyralis luciferase, luminescence, biochemical; series mostly up to 115 µM; activity change, negative = inhibition: at the top concentration
Sequence (P08659 whole entry, looked up): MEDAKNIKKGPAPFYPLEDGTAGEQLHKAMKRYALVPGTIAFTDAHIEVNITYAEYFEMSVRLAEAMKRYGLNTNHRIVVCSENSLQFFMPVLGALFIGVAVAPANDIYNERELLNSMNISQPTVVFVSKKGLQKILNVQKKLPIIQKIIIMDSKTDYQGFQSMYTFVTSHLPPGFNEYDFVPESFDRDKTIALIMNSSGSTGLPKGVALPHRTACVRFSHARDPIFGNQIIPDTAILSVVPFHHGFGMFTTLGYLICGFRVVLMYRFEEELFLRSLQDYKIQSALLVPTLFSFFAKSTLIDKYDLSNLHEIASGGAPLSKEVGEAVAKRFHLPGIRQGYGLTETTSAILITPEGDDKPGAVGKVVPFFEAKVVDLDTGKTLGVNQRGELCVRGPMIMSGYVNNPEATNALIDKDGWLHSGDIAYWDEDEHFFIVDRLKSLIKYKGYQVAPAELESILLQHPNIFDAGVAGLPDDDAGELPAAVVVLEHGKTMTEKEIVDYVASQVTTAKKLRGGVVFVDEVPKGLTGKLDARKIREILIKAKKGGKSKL
Outline: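 Biochemical qHTS: compound (6-point titration) added to 10uM D-luciferin plus 10uM ATP in Tris acetate pH 7.5 buffer with Mg, Tween-20 and BSA, then purified enzyme at 10nM; light output imaged.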
% is scaled to controls: 0 for no effect and ±100 for the full control effect; potency is read from the fitted curve at half-maximal effect.

Row | SMILES | activity change, negative = inhibition | Potency
1 | Cc1nccn1CC1(CNc2ccncn2)CC1 | 3.86% | –
2 | COc1cccc(-c2ncc3c(n2)OCCN(Cc2ccc(F)cc2F)C3=O)c1OC | -12.3% [at 172 µM] | –
3 | O=C(NCc1cccs1)c1ccc2c(c1)OCCN(c1ccccc1)C2 | 9.82% [at 172 µM] | –
4 | O=C(NC1CC1)[C@@H]1C[C@H](Oc2cccnc2)CN1C(=O)C1CCC1 | -5.55% | –
5 | CN1CCN(C2CCOC3(CCN(C(=O)c4cccc5[nH]ccc45)CC3)C2)CC1 (stereo unspecified) | 0% | –
6 | COc1ccc(CNC(=O)c2ccc3c(c2)N(C)C2CCCCN2C3=O)c(OC)c1 (stereo unspecified) | -8.05% | –
7 | COC(=O)[C@@H]1Cc2c([nH]c3ccccc23)[C@H]2C[C@@H](NCCN3CCOCC3)C[C@@H](c3ccccc3)N21 | -24.5% | –
8 | CC(C)(C)c1ccnc(N[C@H]2CO[C@H]3[C@@H]2OC[C@@H]3NC(=O)CC2(CC(=O)O)CCCC2)n1 | -12.5% | –
9 | COCCc1noc(CC2CCOC3(CCN(C(=O)Nc4ccc5c(c4)OCCO5)CC3)C2)n1 (stereo unspecified) | – | 35.5 µM (active)
10 | Cn1cccc1C(=O)N1CCCC(c2nc(-c3ccccc3)no2)CCNC(=O)CC1 (stereo unspecified) | 2.73% | –
11 | N#Cc1cc2c(nc1N1CCN(C3CCCC3)C(CCO)C1)CCCC2 (stereo unspecified) | 3.08% | –
12 | COC(=O)c1cccc2nc([C@H]3CCN(Cc4ccccc4)C3)oc12 | 11% [at 172 µM] | –
13 | CCN1c2cc(C(=O)Nc3ccccc3)ccc2C(=O)N2CCCC21 (stereo unspecified) | -13.5% | –
14 | O=C(NCC1CC1)c1nc2c(o1)CCN(Cc1cccc(F)c1F)CC2 | 11.9% [at 172 µM] | –
15 | Cc1ccc(C2Cn3nnc(C(=O)N4CCC(C(=O)NCCc5ccccc5)CC4)c3CO2)cc1 (stereo unspecified) | – | 12.6 µM (active)
16 | CC(=O)NC1(C)CCN(Cc2cccc(-c3ccc(C(=O)c4ccccc4)cc3)c2)C1 (stereo unspecified) | – | 39.8 µM (active)
17 | Cc1ccc(-c2cn3c(n2)CO[C@@H](CNS(=O)(=O)c2cccs2)C3)cc1 | -16.3% [at 172 µM] | –
18 | CCN1c2cc(C(=O)Nc3ccc(OC)c(F)c3)ccc2C(=O)N2CCCCC21 (stereo unspecified) | -15.5% | –
19 | COc1ccc(NC(=O)Cn2c(C)ccc(NS(=O)(=O)c3ccccc3)c2=O)cc1 | -5.55% | –
20 | O=C1NC2(CCN(Cc3ccccc3)C2)OCc2ccccc21 (stereo unspecified) | -7.17% [at 172 µM] | –
21 | Cc1nn(Cc2ccccc2)c(C)c1[C@@H]1C=C[C@@H](NC(=O)NC2CCCCC2)C1 | 12.5% [at 172 µM] | –
22 | CC(C)Cn1cncc1CNC(=O)c1ccc2nc(-c3ccc(F)cc3)cn2c1 | – | 35.5 µM (active)
23 | Cn1cccc1CN1CCC(N2CCC[S+]2(=O)[O-])CC1 | 5.13% [at 172 µM] | –
24 | Cc1ccc(S(=O)(=O)Nc2ccc(C)n(CC(=O)NCc3cccc(F)c3)c2=O)cc1 | -5.04% | –
25 | COc1nccc(N2CCC(CC(=O)NCc3ccc(F)cc3Cl)CC2)n1 | -5.33% | –
26 | O=C(c1ccc(F)cc1)N1CCC2(CC1)CCN(Cc1cccs1)c1ccccc1O2 | -11.7% | –

Row | SMILES | activity change, negative = inhibition | Potency
27 | O=C(Cn1nc(-c2ccccc2)n(-c2ccccc2)c1=O)N1C[C@@H]2C[C@H]1CN2 | -5.15% | –
28 | Cc1cc(C)cc(C(=O)NC2CCN(c3cc(-c4cccs4)[nH]n3)C2)c1 (stereo unspecified) | 9.15% | –
29 | Cc1cc(NC(=O)c2ccc3c(c2)OCCN(CCC(F)(F)F)C3)ccc1F | -28.7% [at 172 µM] | –
30 | Fc1ccc(CNC[C@H]2Cn3c(-c4ccc5c(c4)OCCO5)cnc3CO2)cc1 | -14.7% [at 172 µM] | –
31 | CN(CCCNC1CCC2(CCNCC2)CC1)c1ccccc1 | -8.04% | –
32 | O=C(NC1CCCN(c2cc(-c3ccc(Cl)cc3)[nH]n2)C1)c1ccncc1 (stereo unspecified) | – | 12.6 µM (active)
33 | CN(C)c1ccc(CN2CCC3(CC(Cc4ccccc4)=NO3)C2)cc1 (stereo unspecified) | -1.37% | –
34 | O=C([C@@H]1C[C@@H](O)[C@H](O)[C@@H]2NC(=S)N(c3ccc(OC(F)(F)F)cc3)[C@@H]21)N1CCCCC1 | – | 14.1 µM (active)
35 | COc1ccccc1C(=O)NCc1ccnc2[nH]ccc12 | -9.82% [at 172 µM] | –
36 | CCC1=C(C(=O)OC)C(c2ccc(C)cc2C)N2C(CC(=O)N3CCOCC3)=CSC2=N1 (stereo unspecified) | -4.47% | –
37 | COc1ccc(C(=O)N2CCC3(CC2)CC(OC)CCO3)cc1OC (stereo unspecified) | -3.26% | –
38 | O=C(NCC1CC1)c1nc2c(o1)CCN(CCc1ccccc1)CC2 | -18.4% [at 172 µM] | –
39 | Cc1cc(C)cc(C(=O)Nc2ccc3c(N4CCCC4)ncnc3c2)c1 | -3.04% | –
40 | CCN1c2cc(C(=O)NCc3ccc(OC)cc3OC)ccc2C(=O)N2CCCCCC21 (stereo unspecified) | 2.45% | –
41 | COc1ccc(C)cc1NC(=O)Nc1cccc(-c2ccc(N3CCCCC3)nn2)c1 | – | 0.282 µM (active)
42 | CCN1c2cc(C(=O)Nc3ccc(F)c(Cl)c3)ccc2C(=O)N2CCCCC21 (stereo unspecified) | -9.38% | –
43 | Fc1ccc(Nc2nc(-c3ccccc3F)no2)cc1 | – | 2.82 µM (active)
44 | Cc1cccc(C(=O)N2CCCC(C(=O)N3CCN(c4ccccn4)CC3)CCNC(=O)CC2)c1 (stereo unspecified) | 7.1% | –
45 | CCOc1ccc(C(=O)N2CCC(Cc3nc(C(C)C)no3)CC2)cc1 | 13.5% | –
46 | CCC(C(=O)Nc1ccc2c(c1)CN(Cc1cc(F)cc(F)c1)C(=O)CO2)c1ccccc1 (stereo unspecified) | 1.72% | –
47 | c1c[nH]c(CNC[C@H]2Cn3ccnc3CO2)n1 | -3.28% [at 230 µM] | –
48 | COCc1nncn1C1CCN(C(=O)c2ccccc2F)CC1 | 7.93% | –
49 | CN(CCc1cn[nH]c1)c1ccc(-c2nc(-c3ccccc3F)no2)cn1 | – | 0.631 µM (active)
50 | CC(C)c1noc([C@H]2C[C@@H]3C(=O)NCCCCCCN(C(=O)Cc4cccnc4)[C@@H]3C2)n1 | -15.9% | –
51 | Cc1nn(-c2ccc(C(C)C)cc2)c(C)c1[C@@H]1C=C[C@@H](NC(=O)CC2(CC(=O)O)CCCC2)C1 | – | 35.5 µM (active)
52 | C[S+](=O)([O-])c1cccc(-c2ncc3c(n2)OCCN(Cc2ccc(F)cc2F)C3=O)c1 | -3.96% | –

Row | SMILES | activity change, negative = inhibition | Potency
53 | CC(C)CN1CCN(C2CCOC3(CCN(C(=O)C4CCCC4)CC3)C2)CC1 (stereo unspecified) | -1.21% | –
54 | NC(=O)c1cccc(-c2ncc3c(n2)OCCN(c2cccc(C(F)(F)F)c2)C3=O)c1 | -1.05% [at 172 µM] | –
55 | CN1c2cc(C(=O)N3CCC(C(N)=O)CC3)ccc2C(=O)N2CCCCC21 (stereo unspecified) | 0.0605% | –
56 | CCOC(=O)C1CCN(C(=O)c2cccc3c2CCN3C(=O)Nc2ccccc2)CC1 | – | 5.62 µM (active)
57 | C=CCN1C(=O)[C@@H]2C[C@@H](NC(=O)c3ccncc3)CCN2C1=O | -13.1% [at 172 µM] | –
58 | O=C1NCCCCCCN(Cc2ccc3c(c2)CCO3)[C@H]2CCC[C@@H]12 | -5.58% | –
59 | CCN1c2cc(C(=O)Nc3ccc(SC)cc3)ccc2C(=O)N2CCCCCC21 (stereo unspecified) | -28.6% | –
60 | CCn1cnnc1CC1CCN(C(=O)C2CCN(Cc3nc(-c4cccc(C)c4)oc3C)CC2)CC1 | 1.99% | –
61 | CSc1ccc(CNC(=O)c2noc(-c3ccc(C)cc3)n2)cc1 | -8.08% | –
62 | Cc1nn(-c2ccc(C(C)C)cc2)c(C)c1[C@@H]1C=C[C@@H](NC(=S)NCC(C)C)C1 | – | 7.08 µM (active)
63 | COCCNC(=O)[C@@H]1C[C@H](Oc2cccnc2)CN1C(=O)c1ccc(OC)nc1OC | -9.84% | –
64 | COc1ccc(CC(=O)NC[C@@H]2C=C(C)[C@H](Cc3nc4ccncc4[nH]3)C[C@H]2C(C)C)cc1 | 4.96% | –
65 | O=C1CN(Cc2ccc(-c3ccccc3)cc2)CCN1c1cc(Cl)ncn1 | -11.2% | –
66 | O=C(Cn1cccc1-c1nc(-c2ccc(F)cc2)no1)Nc1cc(F)cc(F)c1 | 11.3% | –
67 | CN(C)Cc1nnc(C2CCCN(C(=O)C3(N)CCNCC3)C2)n1C (stereo unspecified) | -2.13% | –
68 | COc1cccc(C(O)c2nc(C(=O)Nc3ccccc3)c(C)o2)c1 (stereo unspecified) | 9.73% [at 172 µM] | –
69 | COc1cc(=O)n2c(c1C(=O)Nc1cc(C)ccc1C)CCCC2 | -5.74% | –
70 | CCN1C(=O)CCN(C(=O)CCc2ccc(OC)cc2)CC12CCOCC2 | 7.94% | –
71 | Cc1ccc(C(=O)Nc2ccc(C(O)[C@H]3COCC(=O)N3Cc3ccccc3F)cc2)cc1 (stereo partly specified) | – | 28.2 µM (active)
72 | Cc1ccccc1CNC(=O)c1ccc2c(c1)N(C)C1CCCCN1C2=O (stereo unspecified) | -12.7% | –
73 | OCc1cccc(-c2cc3c(cn2)CN(Cc2ccccc2)CCN3)c1 | – | 14.1 µM (active)
74 | Cc1cccc(N2C(=O)CSC23CCN(C(=O)C2CCC2)CC3)c1 | -11.1% | –
75 | Cc1nc(-c2ccc(F)cc2)n(Cc2cccc(Cl)c2)c(=O)c1CCO | 0.119% | –
76 | CC(C)NC(=O)N1Cc2[nH]cnc2C[C@H]1c1nc(-c2ccc(Cl)cc2)no1 | -14.5% [at 172 µM] | –
77 | COc1ccc(C(=O)NCc2nnc3ccc(-c4ccc(C)cc4)nn23)cc1F | 4% | –
78 | CN1c2cc(C(=O)Nc3ccccc3)ccc2C(=O)N2CCCCCC21 (stereo unspecified) | – | 6.31 µM (active)

Row | SMILES | activity change, negative = inhibition | Potency
79 | COc1ccccc1Nc1cnc2ccc(-c3ccc(OC)c(OC)c3)nn12 | -11% [at 172 µM] | –
80 | CCC(C)(C)NC(=O)c1cccc2c1CCN2C(=O)Nc1ccc(C)cc1 | – | 1.78 µM (active)
81 | O=C(Nc1cccnc1)O[C@H]1COCCN(c2nc3ccccc3s2)C1 | -17.1% [at 172 µM] | –
82 | COc1ccc(CNC(=O)C[C@@H]2CCNC[C@@H]2Cc2cc(-c3ccc(C(C)(C)C)cc3)on2)cc1OC | 0.217% | –
83 | CCN1c2cc(C(=O)Nc3ccc(F)c(C)c3)ccc2C(=O)N2CCCCC21 (stereo unspecified) | -21.7% | –
84 | Nc1nc(C2CC(NC(=O)CCc3nc4ccc(F)cc4[nH]3)C2)cc(=O)[nH]1 (stereo unspecified) | 1.51% | –
85 | Cc1cccc(CN2C[C@@H]3C(=O)N(Cc4ccc5c(c4)OCO5)C(=O)[C@@H]3C2)c1 | 6.64% | –
86 | CCN1CCN(c2ccc(C(=O)NCCCn3ccnc3C(C)C)cn2)CC1 | 0.497% | –
87 | Cc1ccc(CS(=O)(=O)N2CCC(C3CCNC3)CC2)cc1C (stereo unspecified) | -6.1% | –
88 | CC[C@H]1CN(C(=O)c2ccc(F)cc2)CC[C@H]1CC(=O)Nc1ccccc1 | 13.4% [at 172 µM] | –
89 | CCCNC(=O)CCC1CCN(C(=O)c2ccc(C)cc2)CC1 | – | 31.6 µM (active)
90 | COc1ccc(-c2cc(N3CCC(NC(=O)c4cccc(C)c4)CC3)n[nH]2)cc1 | 4.47% | –
91 | COCCc1noc(CC2CCOC3(CCN(C(=O)C4CCCC4)CC3)C2)n1 (stereo unspecified) | 6% | –
92 | O=C(NCc1ccccc1C(F)(F)F)c1cc2n(n1)CC(c1ccc3c(c1)OCO3)OC2 (stereo unspecified) | -10.1% | –
93 | COc1ccc(-c2cc(N3CCCC(NC(=O)c4ccsc4)C3)n[nH]2)cc1 (stereo unspecified) | – | 14.1 µM (active)
94 | COc1ccc(CC(=O)NC2CCCc3c2[nH]c2ccccc32)cc1 (stereo unspecified) | -7.29% | –
95 | Cc1c(-c2ccc(F)cc2)[nH]c2ccc(CNC(=O)c3ccc(CO)o3)cc12 | -17.7% | –
96 | CCCn1c(C)cnc1CC1CCN(C(=O)CCOC)CC1 | -2% | –
97 | O=C1c2cnc(-c3ccc(O)c(F)c3)nc2OCCN1Cc1ccccc1 | – | 22.4 µM (active)
98 | CC(C)CN1CCN(C(=O)c2cc3c(s2)CCN(C(=O)c2ccc(Cl)cc2)C3)CC1 | -6.31% | –
99 | Cc1ccccc1CN1CCOc2cc([S+](=O)([O-])N(C)C)ccc2C1 | -3.29% [at 172 µM] | –
100 | COc1ccc(CCNC(=O)c2noc(-c3ccc(C)cc3)n2)cc1OC | -16.8% | –
101 | COc1ccccc1-c1cc(-c2cn[nH]c2)c2cncn2c1 | -6.95% [at 230 µM] | –
